Screening data: PubChem BioAssay, National Center for Advancing Translational Sciences (NCATS)
An excerpt weighted towards active compounds, which were near 11% of everything screened.
Sfp PPTase inh = qHTS Assay for Inhibitors of Bacillus subtilis Sfp phosphopantetheinyl transferase (PPTase); Potency, µM, inactives show largest response in the series, negative = inhibition, hits mostly inhibitors; 310,000 tested, 3.5% active; Biochemical Sfp PPTase activity, qHTS; AID 1490, 2009;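 also: the enzyme is Sfp with the accession as filed and its product quenches rhodamine fluorescence; potency is read from the fitted curve at half-maximal effect; 0% = enzyme reaction without inhibitor and -100% = no enzyme wells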
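With Hepes-Na pH 7.6 buffer containing 10 mM MgCl2, Sfp (15 nM) modified BHQ-2-YbbR (12.5 uM) using rhodamine-CoA (5 uM). Two reads 30 minutes apart at 525/598 nm yielded each well's rate.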
Tau fluor counter = Counterscreen qHTS for Inhibitors of Tau Fibril Formation, Fluorescence Polarization; 280,000 tested, 0.93% active; AID 1463, 2008; Potency, µM (doses to about 57.7 µM), without a hit: at the highest dose activity change, negative = decrease; tau K18 P301L Alexa594 fluorescence, heparin fibrillization; also: potency is read from the fitted curve at half-maximal effect; nearly all actives have a fitted effect of over 55% in size
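Human K18 P301L tau (15 uM unlabeled plus 0.24 uM Alexa 594-labeled, final) in 100 mM sodium acetate pH 7 was mixed with compound and 20 uM heparin and incubated 6 hr at 37 C.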
Coupling enz = qHTS Assay for Inhibitors of Fructose-1,6-bisphosphate Aldolase from Giardia Lamblia: Coupling assay counterscreen | 290,000 tested, 0.67% active | coupling enzyme system counterscreen, AmpLite Red fluorescence | activity change, negative = inhibition, % at 58.2 µM, hits read low; in the data active = activity change below about -30%
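Fluorescence at 525 nm excitation and 598 nm emission measured inhibition of the coupled detection system without aldolase. Compounds (at 57.5 uM final) were preincubated 10 min at room temperature with coupling enzyme reagent before a 20 min substrate/AmpLite Red step.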
Tau fibril ThT = qHTS for Inhibitors of Tau Fibril Formation, Thioflavin T Binding | Microtubule-associated protein tau (Homo sapiens), P10636 | recombinant tau K18 P301L (four-repeat tau fragment), heparin-induced fibrillization, ThT fluorescence | Potency, µM (highest dose often 57.4 µM), inactives show top-dose activity, negative = inhibition, most hits filed as inhibitors | 270,000 tested, 2.1% active | AID 1460, 2008; also: potency is read from the fitted curve at half-maximal effect; nearly all actives have a fitted effect of over 55% in size
Target sequence (P10636 561-689 P618L limits assumed): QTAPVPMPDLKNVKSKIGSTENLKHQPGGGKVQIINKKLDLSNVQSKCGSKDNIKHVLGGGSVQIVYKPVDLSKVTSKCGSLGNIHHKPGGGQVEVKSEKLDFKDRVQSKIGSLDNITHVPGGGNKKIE
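Recombinant human tau K18 fragment […] carrying P301L, 15 uM unlabeled plus 0.24 uM Alexa 594-labeled, was fibrillized with 20 uM heparin in 100 mM sodium acetate pH 7 for 6 hr at 37 C; 30 uM ThT fluorescence read after 1 hr.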
G9a inh = qHTS Assay for Inhibitors of Histone Lysine Methyltransferase G9a; G9a H3K9 monomethylation, AlphaScreen, 2 h; 350,000 tested, 8.8% active; Histone-lysine N-methyltransferase EHMT2 (Homo sapiens), Q96KQ7; Potency, µM (top dose mostly 102 µM), for the others: at the highest dose activity, negative = inhibition, actives largely listed as inhibitors; also: potency is read from the fitted curve at half-maximal effect; nearly all actives have a fitted effect of over 75% in size
Target sequence (Q96KQ7 913-1193 limits assumed): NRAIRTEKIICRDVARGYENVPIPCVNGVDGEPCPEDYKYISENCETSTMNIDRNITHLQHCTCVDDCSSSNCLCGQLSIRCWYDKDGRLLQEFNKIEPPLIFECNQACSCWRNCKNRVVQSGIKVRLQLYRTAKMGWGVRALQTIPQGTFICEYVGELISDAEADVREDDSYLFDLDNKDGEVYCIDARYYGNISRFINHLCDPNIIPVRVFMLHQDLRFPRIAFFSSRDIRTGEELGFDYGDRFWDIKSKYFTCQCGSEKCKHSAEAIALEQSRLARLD
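G9a (20 nM) was preincubated 15 min with compound, then reacted 2 h at room temperature with 500 nM biotin-H3K9 peptide and 20 µM SAM. Monomethyl-H3K9 detected by AlphaScreen using anti-H3K9me1 antibody.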
Tau FP inhib = qHTS for Inhibitors of Tau Fibril Formation, Fluorescence Polarization; Microtubule-associated protein tau (Homo sapiens), P10636; K18 P301L tau heparin fibrillization, Alexa594 FP, 6 h; Potency, µM (highest dose often 57.7 µM), for the others: at the top dose activity, negative = inhibition, most hits filed as inhibitors; 280,000 tested, 0.39% active; AID 1468, 2008; also: potency is read from the fitted curve at half-maximal effect; nearly all actives have a fitted effect of over 55% in size
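Steps: dispense K18 P301L tau (15 uM plus 0.24 uM Alexa 594 tracer, final) in pH 7 sodium acetate; add compound; add heparin (20 uM final); incubate 6 hr, 37 C; add ThT (30 uM final); after 1 hr ambient, read FP.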
The depositor's hits bear a star; ? = inconclusive; · = no result given; [ ] = another dose, or the depositor's remark. Unless noted, calls follow the shape of the dose curve; as a rule, active = well fitted curve in the direction sought with a large enough effect; inconclusive = small, poorly fitted or top-dose-only effect, or another doubt; inactive = no such curve, though single readings can be large; an effect the other way counts as inactive or inconclusive. Unless noted, % is scaled to controls: 0 for no effect and ±100 for the full control effect.

SMILES	Sfp PPTase inh	Tau fluor counter	Coupling enz	Tau fibril ThT	G9a inh	Tau FP inhib
COc1ccc(-c2noc(-c3ccc(NCc4ccccc4OC)c([N+](=O)[O-])c3)n2)cc1	·	-27.5%	·	?	?	-11.4%
Cc1ccc(CSCC(=O)N2CCN(c3cc(Cl)ccc3C)CC2)cc1	·	3.7%	·	-8.4%	10.6%[59 µM]	2.7%
O=C(Oc1ccccc1F)c1nc(SCc2ccccc2F)ncc1Cl	·	-24.6%	·	22.4µM*	-2.7%[59 µM]	-8.9%
COc1ccccc1N1C(=O)C2ON(c3ccccc3)C(c3ccc(N(C)C)cc3)C2C1=O (stereo unspecified)	44.7µM*	-17.7%	0.4	?	8.91µM*	-5.8%
CCC(=O)Nc1nnc(SCC(=O)NC2CCCC2)s1	7.2%	·	0.2	·	?	·
Cc1cc(C)c2c(-n3cccc3)c(C(=O)NCCCN3CCCCC3)sc2n1	·	-24.0%	·	-7.6%	-36.4%[59 µM]	-12.7%
Cc1ccccc1N/N=C/c1sc(=O)n(Cc2cccc(C(=O)O)c2)c1Cl	?	?	6.4	28.2µM*	-135.7%[59 µM]	-7.1%
CCn1nc(C)cc1C(=O)N1CCCC(CCC(=O)NCc2ccccc2F)C1 (stereo unspecified)	6.1%	0.1%	0.6	-2.0%	9.5%	-4.8%
OC(CNc1ccccc1)COc1ccc(OCC(O)CNc2ccccc2)cc1 (stereo unspecified)	2.9%	10µM*[quencher]	-1.6	2.82µM*	?	9.8%
CCN(Cc1ccccc1)S(=O)(=O)c1ccc(C(=O)N(CCCN(C)C)c2nc3cc4c(cc3s2)OCCO4)cc1	·	·	·	·	39.8µM*	·
CN(Cc1ccccc1)C(=C(Cl)Cl)/C(=C1/NCCN1C)[N+](=O)[O-]	20.6%	3.3%	0.3	-3.4%	50.1µM*	4.5%
NN/C(=C\[N+](=O)[O-])Nc1ccccc1	-14.3%	?	3.1	?	20µM*	1.2%
O=C(O)[C@H](CSCc1ccccc1)NS(=O)(=O)c1ccc(F)cc1	-15.4%	-2.4%	2.5	-2.2%	10µM*	-5.1%
COC(=O)C(C(=O)OC)C(Cc1cc(F)cc(F)c1F)NC=O (stereo unspecified)	-8.5%	-4.0%	3.7	0.0%	·	-12.7%
COc1ccc(Nc2nc3ccccc3c3nnc(C)n23)cc1Cl	·	?	·	?	-28.7%[59 µM]	-0.4%
CC1OC(Oc2c(-c3cc(O)c(O)c(O)c3)oc3cc(O)cc(O)c3c2=O)C(O)C(O)C1O (stereo unspecified)	7.94µM*	?	-46.9*	?	39.8µM*	-7.3%
COC(=O)C(C)Oc1cc(OC(C)C(=O)OC)c2c(-c3ccccc3)cc(=O)oc2c1 (stereo unspecified)	3.0%	·	1.6	·	0.4%[2.33 µM]	·
S=C(Nc1ccc(Oc2ccccc2)cc1)N1CCOCC1	-8.2%	·	3.7	·	2.8%	·
NN1C(=O)/C(=C2/Sc3ccccc3N2CCCS(=O)(=O)O)SC1=S	-16.4%	·	2.6	·	39.8µM*	·
c1ccc(-c2nc(-c3ccco3)cs2)nc1	44.7µM*	-11.0%	-1.2	?	?	3.0%
O=S(=O)(c1cccc(F)c1)N1CCc2sccc2C1c1ccc(OC(F)(F)F)cc1 (stereo unspecified)	12.2%	-23.2%	0.2	-17.3%	·	-13.5%
COc1ccnc(CS(=O)c2nc3cc(C(O)(F)F)ccc3[nH]2)c1OC (stereo unspecified)	-6.2%	·	2.1	·	20µM*	·
CC(C)(C)C(=O)/C=c1\s/c(=C\c2ccc(-c3ccc([N+](=O)[O-])cc3)o2)c(=O)n1CC(=O)NC(N)=O	?	?	-12.3	?	44.7µM*	3.3%
O=C(O)/C=C/c1cn(-c2ccccc2)nc1-c1cccc([N+](=O)[O-])c1	11.3%	-16.2%	-2.1	?	?	5.4%
O=C(CSc1nnc(C2CC2)n1CC1CCCO1)Nc1ccc(Cl)cc1 (stereo unspecified)	11.8%	·	0.2	·	14.5%	·
SMILES	Sfp PPTase inh	Tau fluor counter	Coupling enz	Tau fibril ThT	G9a inh	Tau FP inhib
Cc1c(Cc2ccccc2)c(=O)n2c([nH]c3ccccc32)c1C#N	79.4µM*	?	-15.8	-15.9%	-0.1%	5.5%
CN(C(=O)CSc1nnc(-c2ccccc2F)o1)C1CCCCC1	·	-1.6%	·	0.8%	-1.9%[59 µM]	6.3%
CCOc1cc(N2CCOCC2)c(OCC)cc1NC(=O)CSc1ncccn1	0.3%	-9.4%	3.7	-6.2%	39.8µM*	4.1%
CCOC(=O)Cn1c(=O)n(-c2ccccc2OC)c2nc(-c3ccccc3)nc(C(N)=O)c21	·	-22.8%	·	-4.5%	2.2%[59 µM]	-6.9%
CCN(CC)S(=O)(=O)c1ccc(-c2csc(=Nc3cccc(C(F)(F)F)c3)n2Cc2ccc3c(c2)OCO3)cc1	·	-29.0%	·	-13.1%	?	-8.0%
Cc1cc(OC(C)C(=O)N2CCC(c3nc4ccccc4o3)CC2)ccc1Cl (stereo unspecified)	·	0.4%	·	-9.5%	-1.4%[59 µM]	5.8%
COc1cc(/C=N/Nc2ccccn2)cc(OC)c1O	35.5µM*	?	-1.5	?	28.2µM*	-0.2%
Cc1nc2ccccc2nc1SCC(=O)c1ccccc1	44.7µM*	-20.9%	3.5	?	?	5.9%
CC(C)(C)c1ccc(OCC(=O)NNC(=S)NC(=O)c2ccco2)c(Br)c1	-4.3%	·	7.9	·	28.2µM*	·
CCCn1c(CCCNC(=O)c2ccccc2OC)nc2ccccc21	·	-25.0%	·	-13.8%	-0.1%[59 µM]	-8.2%
O=C(Nc1ccc(F)cc1)c1nc(SCc2ccccc2F)ncc1Cl	·	-5.6%	·	0.8%	-0.4%[59 µM]	-12.1%
Cc1cc(S(=O)(=O)Nc2ccc(N3CCOCC3)cc2)ccc1Br	8.5%	·	4.4	·	39.8µM*	·
COc1ccc(Nc2cc(Cl)nc(N)n2)cc1OC	1.3%	-18.1%	-12.0	?	?	-3.7%
Cn1c(=O)c2cc(S(=O)(=O)NCCC(=O)N3CC=C(c4ccccc4)CC3)ccc2n(C)c1=O	8.0%	-3.8%	1.0	-6.3%	-23.5%	-0.9%
CC(=O)[C@H]1[C@@H]2C(=O)N(c3cccc(Cl)c3)C(=O)[C@@H]2[C@H]2c3ccccc3C=CN21	?	-22.7%	-36.0*	?	1.41µM*	-17.7%
[C-]#[N+]/C(C#N)=C\c1cc(C(C)(C)C)c(O)c(C(C)(C)C)c1	44.7µM*	?	4.9	25.1µM*	·	?
CN1CCN(C2=Nc3c(Cl)cc(Cl)c4cccc2c34)CC1	-22.5%	-12.8%	-19.4	17.8µM*	?	4.2%
O=C(O)COc1ccc(/C=C/C(=O)c2ccc(C3CCCCC3)cc2)cc1	-11.4%	·	8.3	·	22.4µM*	·
CC(C)(O)C(=O)NNC(=S)Nc1cccc(C(F)(F)F)c1	8.3%	-0.5%	4.8	-1.0%	7.94µM*	4.4%
C[C@H](N)C(=O)N[C@@H](CO)C(=O)N[C@H](C(=O)N[C@H](C(=O)N[C@H](C(=O)N[C@@H](CC(N)=O)C(=O)N[C@@H](Cc1ccc(O)cc1)C(=O)N[C@H](C(=O)O)[C@@H](C)O)[C@@H](C)O)[C@@H](C)O)[C@@H](C)O	12.5%	·	0.1	·	·	·
